Experimental findings from PubChem BioAssay AID1851 (National Center for Advancing Translational Sciences (NCATS), 2009) are described below.

What is called AC50 is the concentration at which the activity in the assay is half-maximal.

Each structure is given as a SMILES string. Several values for one entry are separate records, joined by “and”; a condition that tells them apart may be missing. Equal values may be shown once. Hit rate of the full screen: of about 16,000 compounds, about 5,800 (36%) were called active. Another 23% or so got no clear call; they are omitted. The call rests on the fitted dose curve; in most records, active means well fitted curve in the direction sought with a large enough effect; inconclusive means small, poorly fitted or top-dose-only effect, or effect the other way; inactive means no such curve, though single readings can be large or run the other way. The list shows a part of the results.
On the % scale 0 is the no-effect control and ±100 the full control effect.

Sequence of Cytochrome P450 2C19 (Homo sapiens) (P33261 whole entry, looked up): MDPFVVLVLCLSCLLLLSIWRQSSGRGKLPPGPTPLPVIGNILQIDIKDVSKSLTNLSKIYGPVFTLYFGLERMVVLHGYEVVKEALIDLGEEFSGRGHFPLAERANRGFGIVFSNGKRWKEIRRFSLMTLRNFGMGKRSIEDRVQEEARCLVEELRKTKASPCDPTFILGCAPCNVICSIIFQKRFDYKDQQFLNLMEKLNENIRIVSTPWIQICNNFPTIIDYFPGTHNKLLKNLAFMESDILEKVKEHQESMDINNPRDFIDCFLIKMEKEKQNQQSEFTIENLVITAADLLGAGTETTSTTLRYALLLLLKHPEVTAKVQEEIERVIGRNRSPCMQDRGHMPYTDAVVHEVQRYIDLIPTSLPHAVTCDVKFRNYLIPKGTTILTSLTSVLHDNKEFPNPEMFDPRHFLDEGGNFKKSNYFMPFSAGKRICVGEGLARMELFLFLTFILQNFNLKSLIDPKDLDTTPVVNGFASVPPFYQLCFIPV

This assay has as its target Cytochrome P450 2C19 (Homo sapiens) (UniProt P33261). The experiment in a line: Cytochrome panel assay with activity outcomes. Particulars: recombinant CYP, pro-luciferin dealkylation, luminescence, p450-cyp2c19; series mostly up to 57.1 µM.
In the case of `O=C1Nc2ccc(F)cc2C12Nc1ccccc1-c1nnc(SCc3ccccc3F)nc1O2` (stereo not drawn), the AC50 was 4.47 µM (active).
The same measure, in the same setting: in the case of `CN(C)c1ccc(NC(=O)CSc2nc(N)c(C(=O)Nc3ccc(N(C)C)cc3)s2)cc1` it was 11.2 µM (active).
In the case of `CC1(C)CCCN(C(=O)N2c3ccccc3Sc3ccccc32)C1`, the AC50 is 0.562 µM (active).
On to `COc1ccccc1/C=N/NC(=O)CC(=O)Nc1ccc(Cl)c(Cl)c1`, for which the AC50 is 11.2 µM (active).
On the same count and under the same terms, in the case of `Cc1ccc(-n2ncc(N(C)C)c(Cl)c2=O)cc1` it was “inactive”; in that of `c1ccc(-c2nc3ccccc3o2)nc1`, 14.1 µM (active); in that of `O=c1[nH]n(-c2cccc3cccnc23)c(=O)c2ccccc12`, 11.2 µM (active).
Still for that read-out and setting: in the case of `C=CCc1cc(C=O)cc(OC)c1OCc1ccc(Cl)cc1` it was 0.794 µM (active); in that of `CC1=CC=CN2CC(O)CN=C12` (stereo not drawn), “inactive”; in that of `CN(Cc1cc(Cl)cc(Cl)c1O)Cc1c(O)ccc2ccccc12`, 1.26 µM (active).
For the compound `Cc1c(C)c2c(c(C)c1O)CC[C@@](C)(C(=O)O)O2`, the activity, negative = inhibition was 9.1% [at 25.6 µM] (inactive).
Regarding `O=C(c1ccco1)N1CCC2(CC1)CCN(C(c1ccccc1)c1ccccc1)CC2`, the AC50 entry was “inactive”.
As to `CN1c2ccccc2C(C)(C)C12C=Nc1c(cc(N3CCOCC3)c3ccccc13)O2` (stereo not drawn), the AC50 is 3.55 µM (active).
The same measure, in the same setting: with `C[C@@H]1O[C@H](O[C@@H]2[C@@H](Oc3cc(O)c4c(c3)O[C@H](c3ccc(O)cc3)CC4=O)O[C@@H](CO)[C@@H](O)[C@H]2O)[C@@H](O)[C@H](O)[C@@H]1O` the entry was “inactive”.
As to `Cc1noc(C)c1-c1nc(NC2CCNCC2)c2ccccc2n1`, the AC50 entry is “inactive”.
Same read-out and setting: in the case of `O=C(O)[C@H]1C[C@H](C(=O)O)N1` it was “inactive”.
For `CCOC(=O)C1=C(C)NC(C)=C(C(=O)OC)[C@@H]1c1cccc([N+](=O)[O-])c1`, the AC50 is 0.126 µM (active).
As to `CC(C)=CCC/C(C)=C/CO/N=C1/C[C@@H](O)[C@@H](O)[C@@H]2[C@H]3C(=O)N(c4ccc(F)cc4F)C(=O)[C@@H]3CC[C@H]12`, the activity, negative = inhibition is -33.8% [at 11.4 µM] (inactive).
Still for that read-out and setting: in the case of `Nc1nccc(Nc2ccc(S(N)(=O)=O)cc2)n1` it was -11.8% [at 11.4 µM] (inactive); in that of `CC(C)=NO[C@@H](C)c1cn([C@H](CO)Cc2ccccc2)nn1`, -12.3% [at 11.4 µM] (inactive) and -23.6% [at 11.4 µM] (inactive).
With `CC(C)=CCC/C(C)=C/CO/N=C1/[C@H]2O[C@@H]2[C@@H](O)[C@H]2[C@H]1CCn1c(=O)n(-c3ccccc3)c(=O)n12`, the activity, negative = inhibition is 18.2% [at 11.4 µM] (inactive).
On the same count and under the same terms, with `O=c1c2ccccc2sc2c(CO)ccc(NCCN3CCCCC3)c12` the figure was -24.6% [at 11.4 µM] (inactive).
With `CCCC/C=C/C(NC(=O)c1ccco1)c1ccccc1` (stereo not drawn), the AC50 is 15.8 µM (active).
Take `C[N+]1(CCC(=O)c2ccco2)CC2CCC(CC2)C1` (stereo not drawn): the activity, negative = inhibition is -31.3% [at 11.4 µM] (inactive).
As to `NCCCCCC(=O)O`, the AC50 entry is “inactive”.
The same measure, in the same setting: in the case of `CCCCOC(OCCCC)[C@H](O)CSc1ccc2ccccc2c1` it was 3.16 µM (active); in that of `COc1ccc(CCn2c(C)cc(C(=O)CSc3nc(N)cc(=O)[nH]3)c2C)cc1`, 3.55 µM (active).
Regarding `COc1ccc(O[C@H]2C=C[C@@H](c3ccccc3)O[C@H]2COC(=O)CC/C(C)=N\O[C@@H](C)c2cn([C@H](CO)Cc3ccccc3)nn2)cc1`, the AC50 is 63.1 nM (active) and 631 nM (active).
On the same count and under the same terms, with `COc1ccc(O[C@H]2C=C[C@@H](c3ccccc3)O[C@H]2COC(=O)CC/C(C)=N\O[C@@H](C)c2cn([C@H]3COC[C@H]3O)nn2)cc1` the figure was 2.51 µM (active).
In the case of `COc1cnc(NS(=O)(=O)c2ccc(N)cc2)nc1`, the activity, negative = inhibition was -19.3% [at 25.6 µM] (inactive).
For `NC(=NCCC[C@H](N)C(=O)O)NO`, the AC50 result was “inactive”.
Same read-out and setting: with `c1ccc(CNc2ncncc2-c2ccc3c(c2)OCO3)cc1` the figure was 0.501 µM (active).
Consider `C[C@@H](C(=O)O)c1ccc(C(=O)c2cccs2)cc1`, for which the AC50 entry was “inactive”.
The same measure, in the same setting: with `CSc1nc2c(c(=O)[nH]1)C(c1ccncc1)C(C(=O)OC(C)C)=C(C)N2` (stereo not drawn) the figure was 1.12 µM (active); with `CSc1nc(Oc2ccc(=O)[nH]n2)nc(N(C)C)n1`, “inactive”.
Still for that read-out and setting: with `Cc1cccc(N(C)C(=S)Oc2ccc3ccccc3c2)c1` the figure was 0.1 µM (active).
As for `CC(=O)c1ccc(NC(=O)C2(c3ccccc3)CCOCC2)cc1`, the AC50 is 14.1 µM (active).
For `CO[C@H]1COC(=O)CCC[C@@H](C)[C@H](OC)COC(=O)[C@H]2CCCN2C(=O)C/C=C\[C@@H]1C`, the activity, negative = inhibition is -20.1% [at 11.4 µM] (inactive).
In the case of `Cc1ccc(S(=O)(=O)N(CC(=O)NCCC2=CCCCC2)Cc2ccccc2F)cc1`, the AC50 is 4.47 µM (active).
Take `CC[C@H](CN(C)C)C(=O)c1ccco1`: the activity, negative = inhibition is 8.39% [at 11.4 µM] (inactive).
For the compound `S=C(Nc1ccccc1)Nc1ccccc1C#Cc1ccccc1`, the AC50 was 3.16 µM (active).
Turning to `NC(=O)CNC(=O)[C@@H]1CC2(CC(c3ccc(Cl)cc3)=NO2)CN1C(=O)c1ccccc1` (stereo partly drawn), the AC50 entry is “inactive”.
For the compound `O=C(O)/C=C\c1cnc[nH]1`, the AC50 result was “inactive”.
Regarding `CCc1nnc(NC(=O)CCC(=O)N2CCN(c3ccccn3)CC2)s1`, the AC50 entry is “inactive”.
Still for that read-out and setting: in the case of `CN(C)C(=N)N=C(N)N` it was “inactive”.
Consider `c1ccc2c(CC3NCCN3)cccc2c1`, for which the activity, negative = inhibition was 28.8% [at 11.4 µM] (inactive).
Still for that read-out and setting: in the case of `NCCc1nc(-c2nc(C(=O)O)cs2)cs1` it was -18.8% [at 11.4 µM] (inactive); in that of `CCc1cc2c(nc1CC)CCN(CC/C(C)=N/O[C@@H](C)c1cc(-c3c(C)cc(C)cc3C)no1)C2`, -42.9% [at 11.4 µM] (inactive); in that of `CC(=O)OC[C@@H]1O[C@H](C/C=N\O[C@@H](C)c2cn([C@H](CO)Cc3ccccc3)nn2)C=C[C@@H]1OC(C)=O`, 25.9% [at 11.4 µM] (inactive) and 17.9% [at 11.4 µM] (inactive).
In the case of `C/C(CCN1CCc2nc(-c3ccccc3)c(-c3ccccc3)cc2C1)=N\OC[C@@H](C)[C@H](OCc1ccccc1)C(C)C`, the AC50 is 1.58 µM (active).
On to `O=C(N/N=C1/C[C@@H](O)[C@@H](O)[C@@H]2[C@H]3C(=O)N(c4ccc(F)cc4F)C(=O)[C@@H]3CC[C@H]12)OCc1ccccc1`, for which the activity, negative = inhibition is -27.3% [at 11.4 µM] (inactive).
In the case of `C/C(CCN1CCCCc2nc(C)c(C)cc21)=N\OC[C@@H](O)COCc1ccco1`, the activity, negative = inhibition was 11% [at 11.4 µM] (inactive).
In the case of `CSc1nc2ccccc2cc1/C=C(\C#N)c1ccc(Cl)cc1Cl`, the AC50 was 22.4 µM (active).
Same read-out and setting: with `COc1ccc(Oc2c(C=O)c3ccccc3n2C)cc1` the figure was 2.82 µM (active); with `COC(=O)[C@@]1(Cc2ccccc2)[C@H]2c3cc(C(=O)N4CCCC4)n(Cc4ccc(C)o4)c3C[C@H]2CN1C(=O)c1ccccc1`, 2.51 µM (active).
Still for that read-out and setting: in the case of `OC(Cc1nc2ccccc2[nH]1)c1ccccc1Cl` (stereo not drawn) it was 8.91 µM (active); in that of `C[C@H]1NC(=O)NC1=O`, “inactive”; in that of `Clc1ccc(C(c2nnnn2C2CCCC2)N2CCN(Cc3ccncc3)CC2)cc1` (stereo not drawn), 0.224 µM (active).
Regarding `CCCCNc1ccc(C(=O)OCCOCCOCCOCCOCCOCCOCCOCCOCCOC)cc1`, the AC50 entry is “inactive”.
On the same count and under the same terms, with `CCOC(=O)C1=C(C)NC2=C(C(=O)C(C(=O)OCC)C(c3ccc(OC)cc3)C2)C1c1ccccn1` (stereo not drawn) the figure was 20 µM (active).
Same read-out and setting: with `OCCN1CCOCCOCCN(CCO)CCN(CCO)CC1` the entry was “inactive”; with `COc1cc2c(CCNC(C)=O)c[nH]c2cc1Cl`, 5.01 µM (active); with `CN1CCC2(CC1)C1CN(C)CC=C1C(C#N)=C(N)C2(C#N)C#N` (stereo not drawn), “inactive”.
Consider `COc1ccc(C(=O)N2CCC[C@@]3(CCN(C(=O)Nc4ccccc4)C3)C2)cc1`, for which the AC50 entry is “inactive”.
For `CCC(C)Nc1c([N+](=O)[O-])cc(C)cc1[N+](=O)[O-]` (stereo not drawn), the half-maximal activity concentration (AC50) was 7.94 µM (active).
On to `CCN(CC)S(=O)(=O)c1cccc2c(N(C)C)cccc12`, for which the AC50 was 3.98 µM (active).
Turning to `c1ncc(-c2ccc3c(c2)OCO3)c(NCCc2cnc[nH]2)n1`, the concentration at half-maximal activity (AC50) was 0.0398 µM (active).
In the case of `O=S1(=O)C=C(SCc2cccc(Cl)c2)Nc2ccccc21`, the AC50 was 0.891 µM (active).
On the same count and under the same terms, in the case of `COc1cccc(-c2[nH]nc3c2C(c2ccsc2)C(C#N)=C(N)O3)c1` (stereo not drawn) it was 0.447 µM (active); in that of `CN(C)c1ccc(-c2cc(NCc3ccccc3)ncn2)cc1`, “inactive”; in that of `CN(C)[C@@H]1C(=O)C(C(N)=O)=C(O)[C@]2(O)C(=O)C3=C(O)c4c(O)ccc(Cl)c4[C@H](O)[C@H]3C[C@@H]12`, “inactive”.
Still for that read-out and setting: in the case of `COc1ccc(-c2csc(N3C(=N)SCC3=O)n2)cc1` it was “inactive”; in that of `COc1cccc(-c2cncnc2NCCc2cnc[nH]2)c1`, 0.01 µM (active).
In the case of `CO[C@@H]1COC(=O)C/C=C\[C@@H](C)COC(=O)[C@H](COCc2ccccc2)NC(=O)C/C=C\[C@H]1C`, the activity, negative = inhibition was -16.4% [at 11.4 µM] (inactive).
`Cc1cccc(CSc2cccc3cccnc23)c1`: the AC50 is 2.24 µM (active).
Still for that read-out and setting: in the case of `O=C(O)c1nc(-c2ccccc2)[nH]c1C(=O)O` it was 3.16 µM (active).
`O=C(CN(CC1CCCO1)C(=O)CNS(=O)(=O)c1ccc(Cl)cc1)NCCc1ccccc1` (stereo not drawn): the AC50 was 31.6 µM (active).
Still for that read-out and setting: in the case of `COc1ccc(-c2n[nH]c(C)c2-c2ccc(Cl)cc2)c(O)c1` it was 2.51 µM (active).
